Results on 49 compounds are retold here after PubChem BioAssay AID1851 (National Center for Advancing Translational Sciences (NCATS), 2009).

Screen size: about 16,000 compounds; about 5,800 (36%) were called active. Another 23% or so got no clear call; they are omitted. The list shows a part of the results. Values without a mark were called inactive. The call rests on the fitted dose curve; in most records, active means well fitted curve in the direction sought with a large enough effect; inconclusive means small, poorly fitted or top-dose-only effect, or effect the other way; inactive means no such curve, though single readings can be large or run the other way.
On the % scale 0 is the no-effect control and ±100 the full control effect.

The target of the test is Cytochrome P450 2C19 (Homo sapiens) (UniProt P33261). The test can be described thus: Cytochrome panel assay with activity outcomes. To be noted: recombinant CYP, pro-luciferin dealkylation, luminescence, p450-cyp2c19; series mostly up to 57.1 µM; activity, negative = inhibition: at the top concentration.
Sequence of Cytochrome P450 2C19 (Homo sapiens) (P33261 whole entry, looked up): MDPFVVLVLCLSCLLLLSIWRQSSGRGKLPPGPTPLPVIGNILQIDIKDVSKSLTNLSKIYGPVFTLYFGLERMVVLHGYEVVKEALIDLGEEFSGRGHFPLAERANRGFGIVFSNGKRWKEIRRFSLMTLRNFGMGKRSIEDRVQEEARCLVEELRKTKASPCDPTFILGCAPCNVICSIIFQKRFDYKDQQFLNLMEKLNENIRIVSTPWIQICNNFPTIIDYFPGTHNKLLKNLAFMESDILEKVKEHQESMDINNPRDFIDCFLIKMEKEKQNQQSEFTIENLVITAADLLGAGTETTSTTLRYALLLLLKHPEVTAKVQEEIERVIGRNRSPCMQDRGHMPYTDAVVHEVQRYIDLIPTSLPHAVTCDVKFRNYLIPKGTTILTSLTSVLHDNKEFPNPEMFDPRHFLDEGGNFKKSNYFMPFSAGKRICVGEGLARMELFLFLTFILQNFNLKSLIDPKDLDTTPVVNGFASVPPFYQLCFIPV
`Cc1ccc(-n2c(O)cnc2Nc2nc(C)cc(C)n2)cc1`: the “activity, negative = inhibition” value is -16.7%.

As to `CN(C)Cc1ccccc1-c1cc(N(C)Cc2ccco2)ncn1`, the “activity, negative = inhibition” value is 37.8%.

With `COc1ccc(Cn2c(SCc3ccccc3C)nc3cc(OC)c(OC)cc3c2=N)cc1`, the AC50 was 20 µM (active). Take `CN(C)C(=O)c1ccc(-c2cc(N(C)Cc3ccco3)ncn2)cc1`: the “activity, negative = inhibition” value is -41.6%. For the compound `COCCn1c(=O)c(-c2ccccc2)nc2cnc(Nc3cccc(OC)c3)nc21`, the “activity, negative = inhibition” value was -19%. As to `COc1cc(/C=N/O)cc(Br)c1OCc1cccc(Cl)c1`, the AC50 was 2 µM (active). Same read-out and setting: with `O=C(NC(=S)N(CCCCO)C1CCCCC1)c1sc2ccccc2c1Cl` the figure was 7.08 µM (active). For `Cc1cc(NC(=O)c2ccc(S(=O)(=O)N(C)C)cc2)n(-c2ccccn2)n1`, the “activity, negative = inhibition” value is 4.21%. For the compound `Cc1cc(NC(=O)CSc2nc3ccccc3c(=O)n2CCCC(=O)NCc2ccco2)n[nH]1`, the AC50 is 2.24 µM (active). On to `C#CCCCO/N=C1/C[C@@H](O)[C@@H](O)[C@@H]2[C@@H]3C(=O)N(CC)C(=O)[C@H]3CC[C@H]12`, for which the activity, negative = inhibition is -28.1% [at 11.4 µM].

For the compound `COc1cc(C2C(C(=O)OCCC#N)=C(C)NC3=C2S(=O)(=O)c2ccccc23)cc(OC)c1OC` (centres undefined), the half-maximal activity concentration (AC50) is 20 µM (active). With `COC(=O)C1=C(C)NC(=O)NC1c1ccsc1` (centres undefined), the “activity, negative = inhibition” value is -26.2%. Turning to `CCCCC1CCC(c2nc(-c3ccccn3)no2)CC1` (centres undefined), the AC50 is 22.4 µM (active). In the case of `CN(C)c1ncc2nc(-c3cccs3)c(=O)n(Cc3cccs3)c2n1`, the “activity, negative = inhibition” value was -12.8%. In the case of `CN(C)c1ncnc2ccc(-c3ccccc3C#N)cc12`, the “activity, negative = inhibition” value was -19.8%. Turning to `CCCOc1ccc(Cn2c(C)nc([N+](=O)[O-])c2SCC(O)COC)cc1[N+](=O)[O-]` (centres undefined), the AC50 is 2.82 µM (active).

For the compound `CCCNC(=O)OC[C@@H]1O[C@H](CCO/N=C(\C)CCN2CCCCc3nc(C)c(C)cc32)C=C[C@@H]1Oc1ccc(OC)cc1`, the activity, negative = inhibition is -12.9% [at 11.4 µM]. Take `COc1ccc(Nc2nc(N)nc(CSc3n[nH]c(-c4ccccc4)n3)n2)cc1`: the concentration at half-maximal activity (AC50) was 10 µM (active). Consider `Oc1ccc(Cc2nccc3cc(O)c(O)cc23)cc1O`, for which the activity, negative = inhibition was -17.6% [at 11.4 µM].

As for `C/C(=N\NC(=O)c1cccc(Cl)c1)c1cccc(NC(=O)C(C)C)c1`, the “activity, negative = inhibition” value was 13.8%. Turning to `COC(=O)c1ccc(Oc2cc(C)nc(-n3nc(C)cc3C)n2)cc1`, the AC50 was 7.94 µM (active). Consider `O=c1[nH]c(=O)n([C@@H]2C[C@H](O)[C@H](CO)O2)cc1C(F)(F)F`, for which the activity, negative = inhibition is -2.44% [at 25.6 µM]. For the compound `CCCCOc1ccc(OC(=O)c2cccnc2)cc1`, the AC50 is 17.8 µM (active). Regarding `Cc1ccc(-n2c3c(c(=O)[nH]c2=O)C(NS(=O)(=O)c2ccc(C)cc2)(C(F)(F)F)C(=O)N3)cc1` (centres undefined), the “activity, negative = inhibition” value is -17.4%. As to `c1ccc(C2=NN[C@@H]3c4ccccc4-c4ccccc4N3C2)cc1`, the “activity, negative = inhibition” value was -22.1% [at 11.4 µM].

As to `Cn1c(Cc2cccc3ccccc23)nnc1SCC(=O)N1CCN(c2ccccc2)CC1`, the half-maximal activity concentration (AC50) is 25.1 µM (active). Still for that read-out and setting: the entry for `O=C(NNC(=S)Nc1ccccc1)C1CC1` is “inactive”.

Take `CN(C)Cc1ccccc1-c1cc(NC2CC2)ncn1`: the “activity, negative = inhibition” value is 18.5%. As to `C[C@@H]1Cc2ccccc2N1NC(=O)c1ccc(Cl)c(S(N)=O)c1` (some centres undefined), the activity, negative = inhibition is -36.6% [at 25.6 µM]. Turning to `NC(=NCCC[C@H](N)C(=O)O)NO`, the “activity, negative = inhibition” value is 13.3%.

As to `CC(=O)c1cn(CC(=O)Nc2c(C)cccc2C)c2ccccc12`, the half-maximal activity concentration (AC50) is 7.08 µM (active). On the same count and under the same terms, the entry for `COc1ccc(O)c(/C=N/NC(=O)CSc2nnc(C)n2-c2ccccc2)c1` is “inactive”; for `Cn1c(=O)n(C)c2cc(/C=N/NC(=O)c3ccc(Cl)cc3Cl)ccc21` it is 3.98 µM (active). As for `CCCC/C=C/C(NC(=O)c1cccs1)c1ccccc1` (centres undefined), the concentration at half-maximal activity (AC50) is 1.58 µM (active). With `NC(=O)CNCCC(c1ccccc1)c1ccccc1`, the “activity, negative = inhibition” value is 8.34%.

As to `CN(CC(=O)O/N=C(\N)c1ccccn1)S(=O)(=O)c1ccccc1`, the “activity, negative = inhibition” value was -28.9%. Regarding `COc1cccc(-c2ccc3ncnc(NCc4cccnc4)c3c2)c1`, the AC50 is 0.0126 µM (active). Same read-out and setting: with `CCCCC(=O)Nc1ccc(C)c(O)c1` the figure was 15.8 µM (active). `COC(=O)[C@@H]1CC[C@H](C)[C@@H](c2ccc(C)cc2)N1C(=O)c1ccc(/C=N\O[C@@H](C)CN2CCCCc3nc(C)c(C)cc32)cc1`: the activity, negative = inhibition was -15.5% [at 11.4 µM]. Turning to `Cc1c(NC(=O)Nc2c(Cl)cccc2Cl)c(=O)n(-c2ccccc2)n1C`, the activity, negative = inhibition was 10.7% [at 11.4 µM]. Consider `NCCc1nc(-c2nc(C(=O)O)cs2)cs1`, for which the activity, negative = inhibition is -18.8% [at 11.4 µM]. In the case of `COC(=O)N1CCC2(CCN(C(=O)Nc3ccc(OC)cc3)CC2)CC1`, the “activity, negative = inhibition” value was -1.54%. For `O=C(Nc1ccc(C(=O)Nc2ccc(C(=O)Nc3ccc(S(=O)(=O)O)c4cc(S(=O)(=O)O)cc(S(=O)(=O)O)c34)cc2)cc1)Nc1ccc(C(=O)Nc2ccc(C(=O)Nc3ccc(S(=O)(=O)O)c4cc(S(=O)(=O)O)cc(S(=O)(=O)O)c34)cc2)cc1`, the “activity, negative = inhibition” value was -38.1%. `CC[C@]1(O)C[C@H]2CN(CCc3c([nH]c4ccccc34)[C@](C(=O)OC)(c3cc4c(cc3OC)N(C=O)[C@H]3[C@@](O)(C(=O)OC)[C@H](OC(C)=O)[C@@]5(CC)C=CCN6CC[C@]43[C@H]65)C2)C1`: the AC50 result is “inactive”. Same read-out and setting: the figure for `Cc1ccc(S(=O)(=O)c2cc3ccccc3oc2=Nc2ccc3c(c2)OCO3)cc1` is 4.47 µM (active).

Take `CCNC(=S)N1CC(C)OC(C)C1` (centres undefined): the “activity, negative = inhibition” value was 13.7%. On to `CSc1cccc(NC(=O)Nc2ccc(Cl)cc2)c1`, for which the AC50 is 2 µM (active). `Cc1nc(S(=O)(=O)NC2CCCCC2)c(C#N)c(C)c1Cl`: the AC50 was 2.82 µM (active). As for `O=C1Nc2ccccc2/C1=N/c1sc2c(c1C(=O)NCCc1ccccc1)CCCC2`, the AC50 is 2.51 µM (active).

Usually AC50 stands for the concentration giving half of the maximal activity seen.
